Measured values published in ChEMBL document CHEMBL3433997, “St. Jude Leishmania screening dataset” (2016).

Tests used:
Type in all cases: functional
[1] = target: Solute carrier family 2, facilitated glucose transporter member 1 (Homo sapiens) (UniProt P11166); test: ST_JUDE_LEISH: Cytotoxicity at 2uM final concentration against transgenic Leishmania Mexicana promastigotes LmGLUT1 that are glucose transport deficient and complemented with the human glucose transporter GLUT1. Activity is measured by DNA content using SYBR green in vitro
Chain of Solute carrier family 2, facilitated glucose transporter member 1 (Homo sapiens) (P11166 whole entry): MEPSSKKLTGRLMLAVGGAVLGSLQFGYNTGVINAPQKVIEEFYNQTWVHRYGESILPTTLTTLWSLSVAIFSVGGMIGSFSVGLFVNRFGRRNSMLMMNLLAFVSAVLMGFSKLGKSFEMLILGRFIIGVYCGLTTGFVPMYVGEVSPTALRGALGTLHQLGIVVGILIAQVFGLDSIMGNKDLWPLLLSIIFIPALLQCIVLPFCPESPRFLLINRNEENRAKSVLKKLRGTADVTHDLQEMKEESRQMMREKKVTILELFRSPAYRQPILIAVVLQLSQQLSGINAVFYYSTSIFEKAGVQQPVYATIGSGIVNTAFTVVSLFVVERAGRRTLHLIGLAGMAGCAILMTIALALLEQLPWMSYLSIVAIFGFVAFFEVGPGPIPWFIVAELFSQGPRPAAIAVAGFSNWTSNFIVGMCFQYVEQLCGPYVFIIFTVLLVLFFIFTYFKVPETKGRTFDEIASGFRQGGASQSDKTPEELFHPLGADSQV

[2] = target: Hexose transporter 1 (Plasmodium falciparum) (UniProt O97467); test: ST_JUDE_LEISH: Cytotoxicity at 2uM final concentration against transgenic Leishmania Mexicana promastigotes LmPfHT that are glucose transport deficient and complemented with the Plasmodium falciparum hexose transporter. Activity is measured by DNA content using SYBR green in vitro
[3] = target: Glucose transporter (Leishmania mexicana) (UniProt O61059); test: ST_JUDE_LEISH: Cytotoxicity at 2uM final concentration against transgenic Leishmania Mexicana promastigotes LmGT2 that are glucose transport deficient and complemented with the L. Mexicana glucose transporter 2. Activity is measured by DNA content using SYBR green in vitro

Row | SMILES | inhibition [1] [%] | inhibition [2] [%] | inhibition [3] [%]
1 | CC1(C)CCCN(Cc2c(O)ccc3c(O)c(-c4nc5ccccc5s4)c(=N)oc23)C1 | 4.5 | 1.38 | -2.9
2 | CC(=O)c1ccc2c(c1)C(NC(=O)c1cccc(Cl)c1Cl)C(CO)C(C)(C)O2 (stereo unspecified) | 1.76 | 3.84 | -1.69
3 | Nc1nc(N)c2c(ccn2Cc2cc3c(cc2Cl)OCO3)n1 | 4.12 | 2.86 | 10.5
4 | NC(=O)c1cccc(Nc2nccc(Nc3ccc4[nH]c(-c5ccccc5)cc4c3)n2)c1 | -0.28 | 0.57 | 1.6
5 | CNC(=O)C1Cc2c([nH]c3cc(Cl)ccc23)C2(CCN(CCc3ccccc3)CC2)N1 (stereo unspecified) | 0.42 | 1.39 | 1.5
6 | Oc1cccc(-c2nc(-c3ccccc3)c(-c3ccc(Oc4ccc(-c5[nH]c(-c6cccc(O)c6)nc5-c5ccccc5)cc4)cc3)[nH]2)c1 | 1.24 | 2.89 | 1.33
7 | CC(C)COc1ccc(Cl)cc1Cc1nc(-c2nc3ccc(CN(C)C)cc3[nH]2)co1 | 4.88 | 4.73 | 4.57
8 | Cc1[nH]c2ccccc2c1C(=O)C(C)Sc1nnc(-c2ccccc2F)o1 (stereo unspecified) | 2.5 | 1.95 | 3.81
9 | O=C(Nc1ccc(Br)cc1)c1cc(Br)ccc1NS(=O)(=O)c1cc(C(F)(F)F)cc(C(F)(F)F)c1 | -2.23 | 0.04 | -0.28
10 | CCC(ON1C(N)=NC(N)=NC1(C)C)c1ccc(Cl)cc1 (stereo unspecified) | 6.11 | 8.81 | 10.4
11 | CCCOc1cccc(C(=O)N[C@@H](Cc2ccccc2)[C@H](O)CNCc2cccc(OC)c2)c1 | 0.22 | 0.92 | -3.25
12 | Oc1ccc(CCNc2nc(NCCCOc3ccccc3-c3ccc(F)cc3)nc(N3CCNCC3)n2)cc1 | 13.3 | 14.8 | 9.28
13 | CN1CCN(CCNc2c3ccccc3nc3c2ccc2ccccc23)CC1 | 84.6 | 88 | 81.5
14 | CC(=O)Nc1cccc(C(=O)Nc2cccc(-c3cccc(-c4nc5ccccc5[nH]4)c3)c2)c1 | 16.4 | 15.5 | 17.4
15 | CCCCN(C)CC#Cc1ccc(-c2ccc3[nH]c(C)c(Br)c(=O)c3c2)cn1 | 6.4 | 7.74 | 8.6
16 | COc1ccc(-c2cc3ncn(CC(=O)N4CCN(c5cccc(OC)c5)CC4)c(=O)c3s2)cc1 | 2.19 | 3.48 | 2.45

Row | SMILES | inhibition [1] [%] | inhibition [2] [%] | inhibition [3] [%]
17 | COc1ccc(Br)cc1C1Nc2ccc3ccccc3c2C2=C1C(=O)CC(c1ccccc1)C2 (stereo unspecified) | 1.86 | 2.25 | 3.67
18 | O=C(Nc1ccc(Cl)c(Cl)c1)N(Cc1ccccc1Br)C1CCNCC1 | 0.5 | 3.45 | 0.68
19 | O=C(Nc1ccc(C(F)(F)F)cc1)c1ccc(S(=O)(=O)NC2CCN(Cc3ccccc3)C2)cc1 (stereo unspecified) | 5.58 | 5.18 | 2.71
20 | CC(C)C[C@@H](C(=O)N[C@@H](CCCCNC(=O)OCc1ccccc1)C(=O)Nc1nccs1)[C@H](C)N(O)C=O | 3.19 | 3.38 | 0.49
21 | N#Cc1ccc(/C=C/C(=O)NCCCCCN2CCN(C(=O)Nc3ccc(Cl)c(C(F)(F)F)c3)CC2)cc1 | 5.8 | 4.08 | 1.97
22 | CC1CN(c2ncc(-c3ccc(CNC4Cc5ccccc5C4)cc3)cn2)CC(C)N1 (stereo unspecified) | 2.69 | 2.64 | 0.64
23 | Cc1nc(Nc2cc(Cl)ccc2O)nc(Nc2cc(Cl)ccc2O)c1[N+](=O)[O-] | 4.36 | 3.14 | 1.45
24 | CC(C)CN1CCCN(Cc2cccc(NC(=O)c3ccc(-c4ccccc4)cc3)c2)CC1 | 0.53 | 0.24 | -5.07
25 | COc1ccc2nccc(NCC3(O)CCN(CC(O)c4ccc5c(c4)NC(=O)CS5)CC3)c2n1 (stereo unspecified) | 3.39 | 2.49 | 2.58
26 | NC1CCN(CCc2ccc(NS(=O)(=O)c3cccc4ccccc34)cc2)CC1 | -0.69 | -3.38 | 0.61
27 | O=C1C[C@@H]([S+]([O-])Cc2nccs2)N1CCOCCCCCCc1ccc(Cl)cc1 (stereo partly specified) | 9.09 | 8.24 | 9.2
28 | O=C(O)C[C@H](NC(=O)CCCNC(=O)c1cccc(-c2ccc(Cl)c(Cl)c2)c1)C(=O)O | -1.37 | 0.62 | 1.4
29 | Cc1ncc([N+](=O)[O-])n1CCOC(=O)NC(Nc1ccc(Br)cc1)C(Cl)(Cl)Cl (stereo unspecified) | 2.8 | 0.15 | -1.63
30 | CC(C)COc1ccc(Cl)cc1Nc1nc(-c2nc3ccccc3[nH]2)cs1 | 2.76 | 1.35 | 1.01
31 | Cc1cc(N[C@@H](CC(C)C)C(=O)NCCOc2ccccc2)nc(NCCc2ccc(F)cc2)n1 | 2.19 | 2.57 | -0.16
32 | O=C(Nc1ccc(Cl)cc1)Nc1cccc(-c2ccc(-c3nc4cc(F)ccc4[nH]3)cc2)c1 | 6.12 | 1.78 | 4.76
